# Out of some 2,300 compounds screened, about 330 (14%) showed activity.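 The calls were made as follows: active = median modified Z-score above 1.96; inactive = 1.96 or below.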 A selection follows.
# Tested on: HepG2 Srxn1-GFP reporter cells (+30 nM CDDO-Me)
# Experiment: Srxn1-GFP intensity median modified Z-score relative to plate median; higher = stronger NRF2 / oxidative stress reporter activation, active = hit call of the paper
# Details: 10 µM; exposure time: 24h
# Outline: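 Each value is the replicate median of a per-plate modified Z-score for GFP intensity in HepG2 Srxn1-GFP BAC reporter cells. The cells (20,000 per well, 96-well plates, three replicate plates) received compound at 10 μM together with an NRF2 activator at 30 nM for 24 h, in ≤0.1% DMSO. Cytoplasmic GFP was quantified per cell from confocal images of formaldehyde-fixed, Hoechst-stained cells, leaving out images with fewer than 100 cells, and scaling used 1.4826 × median absolute deviation.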
row,Compound,Srxn1-GFP intensity median modified Z-score
1,CCC(C)(C)O [euspeclibcmpd964],-0.585 (inactive)
2,C#CC(C)(O)CC (configuration not stated) [euspeclibcmpd1276],1.99 (active)
3,CC1C(=O)O[C@@H]2CCN3CC=C(COC(=O)[C@](C)(O)[C@]1(C)O)[C@H]23 (some centres not stated) [euspeclibcmpd1632],-0.339 (inactive)
4,N=c1[nH]c(=N)[nH]c(=NC2CC2)[nH]1 [euspeclibcmpd1229],-0.282 (inactive)
5,CNC(=O)Oc1ccccc1OC(C)C [euspeclibcmpd1026],-0.0719 (inactive)
6,c1ccc2c(c1)sc1ccccc12 [euspeclibcmpd88],3.54 (active)
7,c1ccc2c(c1)oc1ccccc12,0.352 (inactive)
8,C#CC1(O)CCC2C3CC=C4CC(=O)CCC4(C)C3CCC21C (configuration not stated) [euspeclibcmpd545],-0.576 (inactive)
9,CN1C2C[C@H](OC(=O)C(CO)c3ccccc3)C[C@@H]1[C@@H](O)C2 (some centres not stated) [euspeclibcmpd1244],-0.443 (inactive)
10,CC(C)CC(N(C)C)C1(c2ccc(Cl)cc2)CCC1 (configuration not stated) [euspeclibcmpd2026],-0.299 (inactive)
11,O=c1cccc2n1C[C@H]1CNCC2C1 [euspeclibcmpd1159],0.6 (inactive)
12,C[N+]1(C)C2CC(OC(=O)C(CO)c3ccccc3)CC1C1OC12 (configuration not stated) [euspeclibcmpd193],-0.176 (inactive)
13,O=C(O)C1CCN1 (configuration not stated),1.24 (inactive)
14,C[N+](C)(C)CCCCCCCCCC[N+](C)(C)C [euspeclibcmpd902],4.92 (active)
15,NCC1(CC(=O)O)CCCCC1 [euspeclibcmpd872],-0.0794 (inactive)
16,CN(C(=O)Oc1cccc2cccnc12)c1ccccc1,5.69 (active)
17,COc1cc(OC)c2c(c1)O[C@H](c1ccc(OC)c(OC)c1)[C@@H](O)C2 [euspeclibcmpd1381],-0.52 (inactive)
18,COc1cc2c(cc1-c1cc3cc4ccoc4cc3oc1=O)OCO2 [euspeclibcmpd1721],0.147 (inactive)
19,C[C@]12CCC3C(CC[C@H]4CC(=O)CC[C@]34C)C1CCC2=O (some centres not stated) [euspeclibcmpd1450],-0.253 (inactive)
20,N#CC(O[C@@H]1O[C@H](CO[C@@H]2O[C@H](CO)[C@@H](O)[C@H](O)[C@H]2O)[C@@H](O)[C@H](O)[C@H]1O)c1ccccc1 (some centres not stated) [euspeclibcmpd1342],-0.305 (inactive)
21,O=C(N/N=C/c1ccc([N+](=O)[O-])o1)c1cc([N+](=O)[O-])cc([N+](=O)[O-])c1O [euspeclibcmpd462],3.58 (active)
22,Cc1nccc2c1[nH]c1ccccc12 [euspeclibcmpd1462],-0.275 (inactive)
23,COc1ccc2c(c1)[nH]c1c(C)nccc12 [euspeclibcmpd1501],1.98 (active)
24,CNc1ccc(C(=O)CC(O)CCC(C)C2OC(=O)CC(O)CC(=O)CC(O)CC(O)CC(O)CC(O)CC3(O)CC(O)C(C(=O)OC)C(CC(OC4OC(C)C(O)C(N)C4O)C=CC=CC=CC=CC=CC=CC=CC2C)O3)cc1 (configuration not stated) [euspeclibcmpd1836],0.559 (inactive)

row,Compound,Srxn1-GFP intensity median modified Z-score
1,NC1C[C@H]1c1ccccc1 (some centres not stated) [euspeclibcmpd300],1.01 (inactive)
2,CCOC(=O)CC(SP(=S)(OC)OC)C(=O)OCC (configuration not stated) [euspeclibcmpd992],0.167 (inactive)
3,OC[C@@H]1CCCN2CCCC[C@H]12 [euspeclibcmpd1729],-0.476 (inactive)
4,CCN1C[C@@]2(COC)C3[C@@H](OC)[C@H]4[C@@H]1[C@]3(C(OC)C[C@H]2O)C1C[C@@]2(O)[C@H](OC(=O)c3ccccc3)C1[C@]4(OC(C)=O)[C@@H](O)[C@@H]2OC (some centres not stated) [euspeclibcmpd686],0.0544 (inactive)
5,COP(=O)(OC)OC=C(Cl)Cl [euspeclibcmpd1300],1.08 (inactive)
6,CN(C)C(=S)SSC(=S)N(C)C [euspeclibcmpd571],1.95 (inactive)
7,N#CC(=Cc1cccc(O)c1)C(=O)O [euspeclibcmpd2014],0.195 (inactive)
8,Oc1ccc(Cl)cc1 [euspeclibcmpd227],-0.0545 (inactive)
9,CC(Oc1ccc(Cl)cc1Cl)C(=O)O (configuration not stated) [euspeclibcmpd2066],0.00229 (inactive)
10,Oc1cc(Cl)ccc1Oc1ccc(Cl)cc1Cl [euspeclibcmpd800],3.85 (active)
11,CCOc1cc(C=O)ccc1O [euspeclibcmpd2137],0.0734 (inactive)
12,CNc1ccccc1C(=O)O [euspeclibcmpd1568],-0.451 (inactive)
13,CCC(C)C(=O)O[C@@H]1C[C@@]2(C)[C@H](c3ccoc3)OC(=O)CC23OC2(C)O[C@]14[C@]1(C)[C@@H](CC(=O)OC)C5(C)CC1(O)[C@](O)(C5OC(=O)C1(C)OC1C)[C@@H](OC(C)=O)[C@]34O2 (some centres not stated) [euspeclibcmpd1590],1.25 (inactive)
14,N=C(N)NOCCC(N)C(=O)O (configuration not stated) [euspeclibcmpd2161],-0.447 (inactive)
15,C#C[C@]1(O)CC[C@H]2[C@@H]3CC=C4CC(=O)CCC4C3CC[C@@]21CC (some centres not stated) [euspeclibcmpd2176],0.145 (inactive)
16,NCCCc1c[nH]c2ccccc12,1.08 (inactive)
17,CC1=C2C3OC(=O)C(C)[C@@H]3CC[C@@]2(C)C=CC1=O (some centres not stated) [euspeclibcmpd1347],0.307 (inactive)
18,CC=C(C)C(=O)O[C@H]1C[C@@H](OC(C)=O)[C@@]2(C(=O)OC)CO[C@@H]3C2[C@]12CO[C@](O)(C(=O)OC)[C@H]2[C@](C)([C@]12O[C@@]1(C)[C@H]1C[C@@H]2OC2OC=C[C@@]21O)[C@@H]3O (some centres not stated) [euspeclibcmpd1486],2.24 (active)
19,C#C[C@]1(O)CCC2C3CC=C4CC(=O)CCC4C3CC[C@@]21CC (some centres not stated) [euspeclibcmpd2251],-0.375 (inactive)
20,O=c1n(Cl)c(=O)n(Cl)c(=O)n1Cl [euspeclibcmpd935],-0.815 (inactive)
21,c1ccc(/N=N\c2ccccc2)cc1 [euspeclibcmpd1762],0.733 (inactive)
22,C[C@]12CCC3c4ccc(OC(=O)N(CCCl)CCCl)cc4CCC3C1CC[C@@H]2O (some centres not stated) [euspeclibcmpd984],2.13 (active)
23,C[C@]12CCC(=O)CC1=CCC1C2CC[C@@]2(C)C1CC[C@@H]2O (some centres not stated) [euspeclibcmpd2134],-0.455 (inactive)

# Reference: the supplement of paper PMC10498489
